According to PubChem BioAssay (NCATS):
Inconclusive results are not listed. Entries that show only a call come without a potency. Values without a mark were called inactive. Activity calls are given as the source filed them. The call rests on the fitted dose curve; in most records, active means well fitted curve in the direction sought with a large enough effect; inconclusive means small, poorly fitted or top-dose-only effect, or another doubt; inactive means no such curve, though single readings can be large; an effect the other way counts as inactive or inconclusive.

Legend:
[1] = molecular target: Rap guanine nucleotide exchange factor 3 (Homo sapiens) (UniProt O95398); assay: Confirmatory qHTS for antagonist of cAMP-regulated guanine nucleotide exchange factor 3 (EPAC1) (AID 1645880); details: EPAC1 Rap1B-BODIPY-GDP exchange, fluorescence; activity, negative = inhibition: at 115 µM (top of the series); further: nearly all actives have a fitted effect of over 55% in size; further: potency means the concentration at half of the fitted maximal effect
Chain of Rap guanine nucleotide exchange factor 3 (Homo sapiens) (O95398 whole entry, looked up): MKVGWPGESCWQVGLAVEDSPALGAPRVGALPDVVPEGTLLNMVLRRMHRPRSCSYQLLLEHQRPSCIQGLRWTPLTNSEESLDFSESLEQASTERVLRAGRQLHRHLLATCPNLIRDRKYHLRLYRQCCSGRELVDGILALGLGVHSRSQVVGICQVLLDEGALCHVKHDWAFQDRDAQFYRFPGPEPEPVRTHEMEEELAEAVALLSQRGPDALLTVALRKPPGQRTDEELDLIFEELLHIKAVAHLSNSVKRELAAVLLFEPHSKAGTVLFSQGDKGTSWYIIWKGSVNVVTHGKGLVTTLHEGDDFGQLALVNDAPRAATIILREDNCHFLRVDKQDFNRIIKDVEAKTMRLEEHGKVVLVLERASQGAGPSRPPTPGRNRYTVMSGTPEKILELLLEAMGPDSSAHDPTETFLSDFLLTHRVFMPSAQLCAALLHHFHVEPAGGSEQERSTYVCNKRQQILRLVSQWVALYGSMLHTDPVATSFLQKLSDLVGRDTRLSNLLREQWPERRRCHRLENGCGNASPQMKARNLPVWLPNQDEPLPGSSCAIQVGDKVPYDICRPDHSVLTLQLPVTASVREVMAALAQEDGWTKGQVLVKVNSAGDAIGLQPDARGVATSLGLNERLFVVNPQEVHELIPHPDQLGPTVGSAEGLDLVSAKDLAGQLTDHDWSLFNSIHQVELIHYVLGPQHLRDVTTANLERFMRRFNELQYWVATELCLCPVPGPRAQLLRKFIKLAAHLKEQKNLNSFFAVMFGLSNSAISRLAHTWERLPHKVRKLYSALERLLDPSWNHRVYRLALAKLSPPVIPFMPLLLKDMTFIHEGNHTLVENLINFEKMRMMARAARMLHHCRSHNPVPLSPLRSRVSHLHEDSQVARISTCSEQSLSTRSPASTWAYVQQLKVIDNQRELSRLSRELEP
How it was run: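 Released BODIPY-GDP fluoresces less than Rap1-bound BODIPY-GDP; the signal is followed at 480/540 nm at 5-min intervals over 30 min, after 5 min at room temperature. Reactions contain 100 nM EPAC1, 250 nM RAP1B-BODIPY-GDP and 50 uM GDP; results are normalized to ATA and DMSO.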

[2] = molecular target: Rap guanine nucleotide exchange factor 3 (Homo sapiens) (UniProt O95398); assay: Confirmatory qHTS for agonist of cAMP-regulated guanine nucleotide exchange factor 3 (EPAC1) (AID 1645881); details: EPAC1 Rap1B BODIPY-GDP exchange fluorescence; series mostly up to 154 µM;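 further: EPAC1 catalysed release of BODIPY-GDP from Rap1B seen as fluorescence loss; nearly all actives have a fitted effect of over 75% in size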
[3] = molecular target: Rap guanine nucleotide exchange factor 4 (Homo sapiens) (UniProt Q8WZA2); assay: Confirmatory qHTS for agonist of cAMP-regulated guanine nucleotide exchange factor 4 (EPAC2) (AID 1645884); details: EPAC2 GEF activity, Rap1B-BODIPY-GDP fluorescence; series mostly up to 154 µM;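 further: nucleotide exchange releases bodipy-GDP from Rap1 and this lowers its fluorescence; nearly all actives have a fitted effect of over 65% in size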
Chain of Rap guanine nucleotide exchange factor 4 (Homo sapiens) (Q8WZA2 whole entry, looked up): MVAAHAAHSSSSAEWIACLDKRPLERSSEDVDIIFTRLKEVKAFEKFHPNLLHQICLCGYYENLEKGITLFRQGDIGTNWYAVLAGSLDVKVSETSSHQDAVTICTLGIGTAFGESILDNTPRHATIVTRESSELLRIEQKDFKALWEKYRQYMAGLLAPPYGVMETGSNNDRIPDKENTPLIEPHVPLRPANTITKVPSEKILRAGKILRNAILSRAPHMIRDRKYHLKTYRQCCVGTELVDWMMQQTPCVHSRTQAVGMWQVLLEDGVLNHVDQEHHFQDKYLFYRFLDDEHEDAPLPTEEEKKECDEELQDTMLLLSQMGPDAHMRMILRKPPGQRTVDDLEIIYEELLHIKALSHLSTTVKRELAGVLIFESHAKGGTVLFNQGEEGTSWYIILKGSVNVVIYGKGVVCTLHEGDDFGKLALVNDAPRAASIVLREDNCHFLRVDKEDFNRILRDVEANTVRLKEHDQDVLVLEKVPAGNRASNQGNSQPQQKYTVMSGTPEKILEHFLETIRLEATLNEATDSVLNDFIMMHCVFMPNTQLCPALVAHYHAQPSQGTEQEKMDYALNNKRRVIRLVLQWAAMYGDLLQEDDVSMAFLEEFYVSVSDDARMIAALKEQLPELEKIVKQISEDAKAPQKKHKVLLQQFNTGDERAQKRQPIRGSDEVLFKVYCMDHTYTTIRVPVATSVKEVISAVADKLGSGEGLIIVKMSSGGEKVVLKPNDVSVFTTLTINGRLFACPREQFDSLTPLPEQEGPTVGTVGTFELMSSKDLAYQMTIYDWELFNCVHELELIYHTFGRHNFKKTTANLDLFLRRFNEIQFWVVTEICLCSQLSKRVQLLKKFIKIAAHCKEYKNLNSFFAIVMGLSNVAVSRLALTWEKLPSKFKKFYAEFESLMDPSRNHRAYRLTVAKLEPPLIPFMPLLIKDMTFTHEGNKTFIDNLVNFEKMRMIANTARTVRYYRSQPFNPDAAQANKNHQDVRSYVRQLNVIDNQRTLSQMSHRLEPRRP

[4] = molecular target: Rap guanine nucleotide exchange factor 4 (Homo sapiens) (UniProt Q8WZA2); assay: Confirmatory qHTS for antagonist of cAMP-regulated guanine nucleotide exchange factor 4 (EPAC2) (AID 1645885); details: EPAC2 Rap1B-BODIPY-GDP exchange fluorescence, biochemical; series mostly up to 12.7 µM; further: nearly all actives have a fitted effect of over 25% in size; further: potency means the concentration at half of the fitted maximal effect
[5] = molecular target: Rap guanine nucleotide exchange factor 3 (Homo sapiens) (UniProt O95398); assay: Counterscreen qHTS for antagonist of cAMP-regulated guanine nucleotide exchange factor 3 (EPAC1) (AID 1645888); details: Rap1B-BODIPY-GDP nucleotide exchange, fluorescence; series mostly up to 154 µM
How it was run: (§1)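 Rap1B–BODIPY-GDP (250 nM) with 50 uM GDP; compounds pin-transferred to 9.74 nM–152 uM final (activator) or from 7.32 nM upwards (inhibitor). Fluorescence Ex/Em 480/540 nm read at 5 and 30 min, then after adding cAMP or buffer, at room temperature.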

[6] = molecular target: Rap guanine nucleotide exchange factor 3 (Homo sapiens) (UniProt O95398); assay: Counterscreen qHTS for agonist of cAMP-regulated guanine nucleotide exchange factor 3 (EPAC1) (AID 1645889); details: EPAC1 Rap1B-BODIPY-GDP exchange, fluorescence; series mostly up to 154 µM; further: nearly all actives have a fitted effect of over 40% in size; further: potency means the concentration at half of the fitted maximal effect
How it was run: as §1

SMILES	Potency [1]	Potency [2]	Potency [3]	Potency [4]	Potency [5]	Potency [6]	activation [3]	activity change, negative = inhibition [5]	activation [6]
O=C(CN(Cc1ccco1)C(=O)c1ccc(Cl)cc1)Nc1c(Cl)cc(Cl)cc1Cl	inactive	inactive	inactive	inactive	inactive	inactive	–	–	–
CC(C)(C)N(NC(=O)Nc1ccc(F)cc1)C(=O)c1ccccc1	inactive	inactive	–	inactive	–	–	0.121% [at 17.1 µM, percent relative to cAMP agonist control]	-14.2% [at 30.8 µM]	0.382% [at 30.8 µM]
CC1=NOC(=O)/C1=C\c1ccc(-c2ccc(Br)cc2)o1	25.1 µM (active)	inactive	–	inactive	–	–	-0.7% [at 17.1 µM, percent relative to cAMP agonist control]	-10.2% [at 30.8 µM]	11.6% [at 30.8 µM]
COc1cnc(-c2ccccc2)c(-c2ccccc2)n1	inactive	inactive	–	inactive	–	–	7.78% [at 17.1 µM, percent relative to cAMP agonist control]	-6.36% [at 30.8 µM]	-4.28% [at 30.8 µM]
COc1ccc(CNC(=S)N/N=C/c2ccc(OC)c(OC)c2)cc1	inactive	inactive	inactive	67.5 µM (active)	inactive	inactive	–	–	–
COC(=O)c1ccccc1NC(=O)c1nn(-c2ccc(OC)cc2)c(=O)c2c1c1ccccc1n2C	inactive	inactive	inactive	inactive	inactive	inactive	–	–	–
CC(C)c1nn2c(=O)cc(COC(=O)c3cccc(NC(=O)c4cccs4)c3)nc2s1	inactive	inactive	inactive	inactive	inactive	inactive	–	–	–
COC(=O)c1cc(NC(=O)CC2SCCNC2=O)cc(C(=O)OC)c1 (stereo unspecified)	inactive	inactive	–	inactive	–	–	4.81% [at 17.1 µM, percent relative to cAMP agonist control]	6.38% [at 30.8 µM]	0.776% [at 30.8 µM]
CCOC(=O)C1CCCN(C(=O)C2(c3ccc(Cl)cc3)CCCC2)CC1 (stereo unspecified)	inactive	inactive	inactive	inactive	inactive	inactive	–	–	–
CC1=NOC(=O)/C1=C\c1ccc(-c2ccccc2Br)o1	21.3 µM (active)	inactive	inactive	inactive	inactive	inactive	–	–	–
CCc1nc2c(OCc3ccc(C(=O)N(C)C)cc3)cccn2c1N(C)C(=O)c1ccc(C)cc1	inactive	inactive	–	inactive	–	–	2.55% [at 17.1 µM, percent relative to cAMP agonist control]	-28.5% [at 30.8 µM]	21.1% [at 30.8 µM]
CN(Cc1ccc(Cl)cc1Cl)C(=O)CN1C(=O)NC2(CCCC2)C1=O	inactive	inactive	inactive	inactive	inactive	inactive	–	–	–
CCc1nnc(NS(=O)(=O)c2ccc(NC(=S)NC(=O)c3ccc(Br)cc3)cc2)s1	60.1 µM (active)	inactive	inactive	75.7 µM (active)	inactive	inactive	–	–	–
COc1nc(C)cc(C)c1S(=O)(=O)c1ccc(Cl)cc1	inactive	inactive	–	inactive	–	–	6.22% [at 17.1 µM, percent relative to cAMP agonist control]	-12.6% [at 30.8 µM]	27.8% [at 30.8 µM]
O=C1/C(=C\c2ccc(O)c(O)c2)C(c2ccccc2)=NN1c1ccccc1	16.9 µM (active)	inactive	inactive	inactive	inactive	inactive	–	–	–
CCOc1cc2c3c(c1)C(C)=CC(C)(C)N3C(=O)C2=O	inactive	inactive	–	inactive	–	–	-1.35% [at 17.1 µM, percent relative to cAMP agonist control]	-14.8% [at 30.8 µM]	25% [at 30.8 µM]
CNC(=O)COC(=O)c1cc(-c2ccco2)nc2ccccc12	23.9 µM (active)	inactive	inactive	inactive	inactive	50.1 µM (active)	–	–	–
COc1ccccc1NC(=O)CSc1nc2sc(C)c(C)c2c(=O)n1C	inactive	inactive	–	inactive	–	–	1.44% [at 17.1 µM, percent relative to cAMP agonist control]	-1.48% [at 30.8 µM]	15.6% [at 30.8 µM]

SMILES	Potency [1]	Potency [2]	Potency [3]	Potency [4]	Potency [5]	Potency [6]	activation [3]	activity change, negative = inhibition [5]	activation [6]
O=C(NN1C(=O)/C(=C\c2ccc(O)c([N+](=O)[O-])c2)SC1=S)c1ccccc1Cl	50.1 µM (active)	inactive	–	inactive	–	–	-1.95% [at 17.1 µM, percent relative to cAMP agonist control]	-8.56% [at 30.8 µM]	0.476% [at 30.8 µM]
COc1ccc([C@@H]2[C@@H]3C(=O)N(C(C)(C)C)C(=O)[C@@H]3[C@]3(Cc4ccccc4)C(=O)N(c4cccc(Br)c4)C(=O)N23)cc1	inactive	inactive	–	inactive	–	–	2.72% [at 17.1 µM, percent relative to cAMP agonist control]	-15.9% [at 30.8 µM]	10.3% [at 30.8 µM]
Cc1ccc(S(=O)(=O)CCC(=O)Nc2sccc2C#N)cc1	inactive	inactive	–	inactive	–	–	6.67% [at 17.1 µM, percent relative to cAMP agonist control]	-10.4% [at 30.8 µM]	34.4% [at 30.8 µM]
COc1cc(/C=C2\SC(=S)N(CC(=O)O)C2=O)ccc1OS(=O)(=O)c1ccc(C)cc1	23.9 µM (active)	inactive	inactive	inactive	inactive	inactive	–	–	–
O=C1NC(=S)S/C1=C\c1ccc(SCc2ccccc2)o1	21.3 µM (active)	inactive	inactive	inactive	inactive	inactive	–	–	–
Cc1ccc(S(=O)(=O)Nc2ccc3cc([N+](=O)[O-])ccc3c2[N+](=O)[O-])cc1	21.3 µM (active)	inactive	inactive	inactive	inactive	inactive	–	–	–
COc1cc2c(cc1OC)CN(C(C)C(=O)N1CCc3ccccc31)CC2 (stereo unspecified)	inactive	inactive	inactive	inactive	inactive	inactive	–	–	–
Cc1ccc2c(c1)NC(=O)C(CC(=O)N(C)Cc1ccccc1)O2 (stereo unspecified)	inactive	inactive	–	inactive	–	–	3.24% [at 17.1 µM, percent relative to cAMP agonist control]	-5.86% [at 30.8 µM]	9.9% [at 30.8 µM]
COc1ccc(C)cc1NC(=O)c1ccccc1NS(=O)(=O)c1ccc(Cl)s1	75.7 µM (active)	inactive	inactive	inactive	inactive	inactive	–	–	–
COc1cc2c(c(OC)c1OC)C(c1ccc3c(c1)OCO3)CC(=O)O2 (stereo unspecified)	inactive	inactive	–	inactive	–	–	4.62% [at 17.1 µM, percent relative to cAMP agonist control]	-9.71% [at 30.8 µM]	18.7% [at 30.8 µM]
CCCSc1nc(C)cc(C)c1S(=O)(=O)c1ccccc1C	inactive	inactive	inactive	inactive	inactive	inactive	–	–	–
COc1ccc(C(=O)Nc2cccc(/C=C(/CCC(=O)O)c3nc4ccccc4s3)c2)cc1	15.1 µM (active)	inactive	inactive	inactive	inactive	inactive	–	–	–
O=C(O)C(c1ccccc1)N1C(=O)/C(=C/c2cccs2)SC1=S (stereo unspecified)	39.8 µM (active)	inactive	–	inactive	–	–	2.04% [at 17.1 µM, percent relative to cAMP agonist control]	-23.4% [at 30.8 µM]	6.75% [at 30.8 µM]
CCOC(=O)c1sc2nc(NC(=O)COc3ccccc3)sc2c1C	inactive	inactive	–	inactive	–	–	1.9% [at 17.1 µM, percent relative to cAMP agonist control]	-6.87% [at 30.8 µM]	25% [at 30.8 µM]
O=C(O)CCn1cc(C2CC(c3ccccc3)=NN2c2ccccc2)c(-c2ccccc2)n1 (stereo unspecified)	inactive	inactive	inactive	inactive	inactive	inactive	–	–	–
COC(=O)c1cc2sc(C)cc2n1Cc1ccc(F)cc1Cl	inactive	inactive	inactive	inactive	inactive	inactive	–	–	–
Cc1ccc(N=Cc2cc(Cc3ccccc3Cl)cc([N+](=O)[O-])c2O)c(O)c1	10.7 µM (active)	inactive	inactive	inactive	inactive	inactive	–	–	–
N#C/C(=C(/O)C(Cl)(Cl)Cl)c1nc2ccccc2[nH]1	inactive	inactive	inactive	inactive	inactive	inactive	–	–	–
